Reference: PubChem BioAssay (EPA / NIEHS)
Results filed as inconclusive are left out. Calls of active or inactive are those of the source. How the source made its calls: active means hit-call score of the fitted dose curve at least 0.9, where 1 is the maximum; inconclusive means response in the unintended direction; inactive means score below 0.9.

System: not listed separately
Assay: ATG_M_19_TRANS: Attagene TRANS-FACTORIAL HepG2 Assay for M19 Transcription Factor (Internal Marker) (AID 2282974)
Details: HepG2 Attagene TRANS-FACTORIAL M19 internal marker reporter
Summary of the method: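 Gain-of-signal in reporter mRNA, relative to DMSO, was scored from capillary electrophoresis fluorescence. HepG2 cells carried transiently transfected multiple reporter transcription units and were incubated with test chemicals for 24 h.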
With `NCCCCCCN` the outcome was “inactive”. With `OC[C@H]1O[C@H](O[C@]2(CCl)O[C@H](CCl)[C@@H](O)[C@@H]2O)[C@H](O)[C@@H](O)[C@H]1Cl` the outcome was “inactive”. For `CCCCCC=CCC(=O)OC`, the outcome was “inactive”. For `O=C(O)c1ccc(C(=O)O)cc1`, the outcome was “inactive”. For `CC1(C)C(=O)N(Br)C(=O)N1Cl`, the outcome was “inactive”. With `CC(C)C[C@H]1C(=O)N2CCC[C@H]2[C@]2(O)O[C@](NC(=O)[C@@H]3C=C4c5cccc6[nH]c(Br)c(c56)C[C@H]4N(C)C3)(C(C)C)C(=O)N12` the outcome was “inactive”. With `O=C(O)CN(CCN(CC(=O)O)CC(=O)O)CCN(CC(=O)O)CC(=O)O` the outcome was “inactive”. For `CCN(CC)c1ccc(C(=C2C=CC(=[N+](CC)CC)C=C2)c2ccc(S(=O)(=O)O)cc2S(=O)(=O)[O-])cc1`, the outcome was “inactive”. In the case of `Clc1ccc(Cl)c(Cl)c1Cl`, the outcome is reported as “inactive”. For `CCCC/C=C\CCCCCCCCCC=O`, the outcome was “inactive”. For `CCCOCC(C)O` (stereo unspecified), the outcome was “inactive”. For `COc1ccc(Cl)cc1C`, the outcome was “inactive”. With `O=CCCc1ccccc1` the outcome was “inactive”. For `O=c1oc(=O)c2cc3c(=O)oc(=O)c3cc12`, the outcome was “inactive”.

System: not listed separately
Assay: ATG_GAL4_TRANS: Attagene TRANS-FACTORIAL HepG2 Assay for GAL4 (Internal Marker) (AID 2282976)
Details: HepG2 Attagene TRANS GAL4 internal marker reporter
Summary of the method: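 RT-PCR/capillary electrophoresis readout of reporter mRNA. HepG2, transient MRTU transfection (GAL4-UAS reporters), 24 h compound exposure. Background-control endpoint, positive direction vs DMSO baseline.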
In the case of `O=C1C(c2[nH]c3ccc(S(=O)(=O)O)cc3c2O)=Nc2ccc(S(=O)(=O)O)cc21`, the outcome is reported as “inactive”. With `COc1cc2ncnc(Nc3cccc(Cl)c3)c2cc1OC` the outcome was “inactive”. In the case of `NCCCCCCN`, the outcome is reported as “inactive”. For `OC[C@H]1O[C@H](O[C@]2(CCl)O[C@H](CCl)[C@@H](O)[C@@H]2O)[C@H](O)[C@@H](O)[C@H]1Cl`, the outcome was “inactive”. For `CCCCCC=CCC(=O)OC`, the outcome was “inactive”. With `CN1[C@@H]2CC(OC(=O)[C@H](CO)c3ccccc3)C[C@H]1[C@@H]1O[C@@H]12` (stereo partly specified) the outcome was “inactive”. In the case of `CCCCCCCCC=O`, the outcome is reported as “inactive”. For `O=C(O)c1ccc(C(=O)O)cc1`, the outcome was “inactive”. With `CC(C)(C#N)c1cc(Cn2cncn2)cc(C(C)(C)C#N)c1` the outcome was “inactive”. For `CC1(C)C(=O)N(Br)C(=O)N1Cl`, the outcome was “inactive”. In the case of `CC(C)C[C@H]1C(=O)N2CCC[C@H]2[C@]2(O)O[C@](NC(=O)[C@@H]3C=C4c5cccc6[nH]c(Br)c(c56)C[C@H]4N(C)C3)(C(C)C)C(=O)N12`, the outcome is reported as “inactive”. With `O=C(O)CN(CCN(CC(=O)O)CC(=O)O)CCN(CC(=O)O)CC(=O)O` the outcome was “inactive”. For `CCN(CC)c1ccc(C(=C2C=CC(=[N+](CC)CC)C=C2)c2ccc(S(=O)(=O)O)cc2S(=O)(=O)[O-])cc1`, the outcome was “inactive”. In the case of `Clc1ccc(Cl)c(Cl)c1Cl`, the outcome is reported as “inactive”. For `CCCC/C=C\CCCCCCCCCC=O`, the outcome was “inactive”. In the case of `N#Cc1ccccc1`, the outcome is reported as “inactive”. With `CCCOCC(C)O` (stereo unspecified) the outcome was “inactive”. With `COc1ccc(Cl)cc1C` the outcome was “inactive”. In the case of `CC(C)OP(=O)(CP(=O)(OC(C)C)OC(C)C)OC(C)C`, the outcome is reported as “inactive”. With `C=CC(=O)OCCn1c(=O)n(CCOC(=O)C=C)c(=O)n(CCOC(=O)C=C)c1=O` the outcome was “inactive”. In the case of `CC[C@]12CCCN3CCc4c(n(c5ccccc45)[C@@](O)(C(=O)OC)C1)[C@@H]32`, the outcome is reported as “inactive”. With `Nc1cc([N+](=O)[O-])ccc1Cl` the outcome was “inactive”. With `O=c1oc(=O)c2cc3c(=O)oc(=O)c3cc12` the outcome was “inactive”.

Molecular target: Estrogen-related receptor gamma (Homo sapiens) (UniProt P62508)
Sequence (P62508 whole entry, looked up): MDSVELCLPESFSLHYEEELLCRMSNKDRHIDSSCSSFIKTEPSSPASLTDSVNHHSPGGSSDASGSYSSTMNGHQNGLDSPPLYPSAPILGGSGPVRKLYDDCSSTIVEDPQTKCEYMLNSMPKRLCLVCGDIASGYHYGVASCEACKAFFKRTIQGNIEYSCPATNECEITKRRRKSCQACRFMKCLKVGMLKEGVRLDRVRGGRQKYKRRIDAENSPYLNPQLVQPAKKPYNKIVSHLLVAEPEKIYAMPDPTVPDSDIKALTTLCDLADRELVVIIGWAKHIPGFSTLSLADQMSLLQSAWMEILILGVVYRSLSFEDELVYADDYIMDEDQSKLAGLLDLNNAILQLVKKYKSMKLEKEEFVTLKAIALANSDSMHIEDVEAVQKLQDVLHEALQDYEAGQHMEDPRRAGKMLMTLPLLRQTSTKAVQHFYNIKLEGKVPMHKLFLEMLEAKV
Assay: ATG_ERRg_TRANS: Attagene TRANS-FACTORIAL HepG2 Assay for human Estrogen-Related Receptor gamma (ERRg) (AID 2282977);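 further: hits increase reporter signal over DMSO so potencies reflect activators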
Details: HepG2 Attagene TRANS reporter, ERRg transactivation
Summary of the method: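 Exogenous NR-Gal4 chimera activity was assessed in HepG2 cells bearing transfected GAL4-UAS reporters. After 24 h dosing, total RNA underwent RT-PCR, fluorescent primer extension and HpaI digestion before capillary electrophoresis, with gain of signal scored against DMSO.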
For `NCCCCCCN`, the outcome was “inactive”. In the case of `CCCCCCCCC=O`, the outcome is reported as “inactive”. For `CC(C)C[C@H]1C(=O)N2CCC[C@H]2[C@]2(O)O[C@](NC(=O)[C@@H]3C=C4c5cccc6[nH]c(Br)c(c56)C[C@H]4N(C)C3)(C(C)C)C(=O)N12`, the outcome was “inactive”. For `O=C(O)CN(CCN(CC(=O)O)CC(=O)O)CCN(CC(=O)O)CC(=O)O`, the outcome was “inactive”. With `CCN(CC)c1ccc(C(=C2C=CC(=[N+](CC)CC)C=C2)c2ccc(S(=O)(=O)O)cc2S(=O)(=O)[O-])cc1` the outcome was “inactive”. In the case of `CCCC/C=C\CCCCCCCCCC=O`, the outcome is reported as “inactive”. With `N#Cc1ccccc1` the outcome was “inactive”. For `CCCOCC(C)O` (stereo unspecified), the outcome was “inactive”. For `COc1ccc(Cl)cc1C`, the outcome was “inactive”. In the case of `C=CC(=O)OCCn1c(=O)n(CCOC(=O)C=C)c(=O)n(CCOC(=O)C=C)c1=O`, the outcome is reported as “inactive”. With `CC[C@]12CCCN3CCc4c(n(c5ccccc45)[C@@](O)(C(=O)OC)C1)[C@@H]32` the outcome was “inactive”. In the case of `CC(C#N)(CCC(=O)O)N=NC(C)(C#N)CCC(=O)O` (stereo unspecified), the outcome is reported as “inactive”. With `O=c1oc(=O)c2cc3c(=O)oc(=O)c3cc12` the outcome was “inactive”.

Molecular target: Glucocorticoid receptor (Homo sapiens) (UniProt P04150)
Sequence (P04150 whole entry, looked up): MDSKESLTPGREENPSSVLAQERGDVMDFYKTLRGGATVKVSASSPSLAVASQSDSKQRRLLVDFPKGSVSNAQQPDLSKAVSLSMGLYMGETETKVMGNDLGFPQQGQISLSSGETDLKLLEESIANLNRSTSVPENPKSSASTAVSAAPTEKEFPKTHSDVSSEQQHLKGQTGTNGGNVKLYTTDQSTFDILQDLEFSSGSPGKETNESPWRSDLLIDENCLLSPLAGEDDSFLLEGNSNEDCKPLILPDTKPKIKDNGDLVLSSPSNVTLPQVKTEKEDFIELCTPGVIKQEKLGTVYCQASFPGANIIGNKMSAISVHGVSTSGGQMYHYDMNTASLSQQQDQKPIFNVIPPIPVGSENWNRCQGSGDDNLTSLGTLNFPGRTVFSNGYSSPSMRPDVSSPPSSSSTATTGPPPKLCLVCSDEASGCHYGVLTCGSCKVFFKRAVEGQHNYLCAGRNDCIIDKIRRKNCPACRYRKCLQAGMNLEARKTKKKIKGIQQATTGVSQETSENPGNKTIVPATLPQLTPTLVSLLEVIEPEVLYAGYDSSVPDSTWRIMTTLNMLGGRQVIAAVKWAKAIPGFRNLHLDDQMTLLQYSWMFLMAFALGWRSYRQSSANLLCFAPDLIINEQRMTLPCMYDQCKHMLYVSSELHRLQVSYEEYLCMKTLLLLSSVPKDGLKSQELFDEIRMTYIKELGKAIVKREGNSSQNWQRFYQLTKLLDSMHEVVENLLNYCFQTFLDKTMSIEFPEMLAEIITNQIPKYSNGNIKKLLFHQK
Assay: ATG_GR_TRANS: Attagene TRANS-FACTORIAL HepG2 Assay for human Glucocorticoid Receptor (GR) (AID 2282978);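 further: activators score as hits since higher reporter transcript over DMSO is fitted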
Details: HepG2 Attagene TRANS GR reporter, mRNA transcription
Summary of the method: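 HepG2 transient transfection, multiple reporter units, GAL4-UAS under NR-GAL4 chimera control. 24 h treatment. Reporter mRNA by RT-PCR/CE fluorescence, DMSO as negative control.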
With `O=S(=O)(O)c1ccc(O)c2ncccc12` the outcome was “inactive”. In the case of `OC[C@H]1O[C@H](O[C@]2(CCl)O[C@H](CCl)[C@@H](O)[C@@H]2O)[C@H](O)[C@@H](O)[C@H]1Cl`, the outcome is reported as “inactive”. In the case of `CCCCCC=CCC(=O)OC`, the outcome is reported as “inactive”. With `CNCCCC12CCC(c3ccccc31)c1ccccc12` the outcome was “inactive”. With `Cc1ccc2n[nH]nc2c1` the outcome was “inactive”. In the case of `O=C(O)c1ccc(C(=O)O)cc1`, the outcome is reported as “inactive”. In the case of `CC(C)(C#N)c1cc(Cn2cncn2)cc(C(C)(C)C#N)c1`, the outcome is reported as “inactive”. In the case of `CC(C)C[C@H]1C(=O)N2CCC[C@H]2[C@]2(O)O[C@](NC(=O)[C@@H]3C=C4c5cccc6[nH]c(Br)c(c56)C[C@H]4N(C)C3)(C(C)C)C(=O)N12`, the outcome is reported as “inactive”. For `CCN(CC)c1ccc(C(=C2C=CC(=[N+](CC)CC)C=C2)c2ccc(S(=O)(=O)O)cc2S(=O)(=O)[O-])cc1`, the outcome was “inactive”. In the case of `Clc1ccc(Cl)c(Cl)c1Cl`, the outcome is reported as “inactive”. In the case of `N#Cc1ccccc1`, the outcome is reported as “inactive”. With `NC(N)=NC(=O)c1nc(Cl)c(N)nc1N` the outcome was “inactive”. For `C=CC(=O)OCCn1c(=O)n(CCOC(=O)C=C)c(=O)n(CCOC(=O)C=C)c1=O`, the outcome was “inactive”. For `Nc1cc([N+](=O)[O-])ccc1Cl`, the outcome was “inactive”. With `CC(C#N)(CCC(=O)O)N=NC(C)(C#N)CCC(=O)O` (stereo unspecified) the outcome was “inactive”. In the case of `C[C@]12CC[C@H]3[C@@H](CCC4=CC(=O)CC[C@@]43C)[C@@H]1CC[C@@H]2C(=O)CO`, the AC50 is reported as 6.33 µM (active).
